The values below come from PubChem BioAssay (NCI).

Assay in all cases: NCI-60 one-dose screen, 48 h (100 = growth as untreated, 0 = no growth, -100 = all killed)
Common to all, as to details: 10 µM unless noted

Experiment [1] relates to NCI-H23 lung.
The subject of experiment [2] is NCI-H226 lung.
Experiment [3] has as its system NCI-H322M lung.
Experiment [4] relates to HOP-62 NSCLC.
Experiment [5] concerns NCI-H460 lung.
For experiment [6], the system named is HOP-92 NSCLC.
The subject of experiment [7] is NCI-H522 lung.
For experiment [8], the system named is A549/ATCC NSCLC.
Experiment [9] relates to 786-0 renal.
For experiment [10], the system named is COLO 205 colon.
Experiment [11] relates to DU-145 prostate.
In experiment [12] the test system is K-562 leukemia.
The subject of experiment [13] is MALME-3M melanoma.
The test system of experiment [14] is MDA-MB-231 breast.
Experiment [15] has as its system RXF 393 renal.
For experiment [16], the system named is SF-268 CNS.
Experiment [17] relates to SF-295 CNS.
Experiment [18] relates to SF-539 CNS.
In experiment [19] the test system is UACC-257 melanoma.
The test system of experiment [20] is M14 melanoma.

SMILES strings stand for the structures. This is part of a sample that, as a whole, favours compounds with a hit. Of some 83,000 tested, about 20% had one in any assay.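 The test compound was applied at a single concentration to cells in 96-well plates for 48 hours, and percent growth was recorded.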 A number with no mark means an inactive call. The source made the active and inactive calls. Rule for the calls: active = growth percent below 10; inactive = the rest.

For the molecule `COC(=O)c1c(C)nc(C)c2c1C(=O)C(Br)=C(NCCCCO)C2=O`, the growth in experiment [1] was 51.1%; in experiment [2], 96.7%; in experiment [3] it was 75.5%; in experiment [4], 114%; in experiment [5], 40%; in experiment [6], 140%. For the same molecule, the growth in experiment [7] was 71.1%; in experiment [8], 75.1%; in experiment [9], 89.2%; in experiment [10] it was 17%; in experiment [11] it was 79.6%; in experiment [12], 71%. The growth in experiment [13] was -2.98% (active); in [14], 75.1%; in [15], 77.7%; in experiment [16], 76.3%; in experiment [17], 72.1%; in [18], 89.5%. Also, the growth in experiment [19] is 45.6%; in experiment [20], 46.9%.
Consider `CCOC(=O)c1c2c(n3ccc(NC(=O)CCN4CCCC4)cc13)C(=O)c1ncccc1C2=O`, for which the growth is -72.5% (active) in [1]; 63.6% in experiment [2]; -76.7% (active) in experiment [3]; -68.5% (active) in experiment [4]; -79.9% (active) in [5]; 56.2% in [6]. Besides, the growth in experiment [7] is -37% (active); in experiment [8] it was -66.6% (active); in experiment [9], -88.2% (active); in [10], 15.4%; in experiment [11], -89.3% (active); in experiment [12] it was -40.3% (active). Also, the growth was 66.3% in experiment [13]; -71.2% (active) in experiment [14]; 47.5% in [15]; -67.8% (active) in experiment [16]; 32.2% in experiment [17]; -75.8% (active) in experiment [18]. Besides, the growth in [19] is 105%; in experiment [20], 63.7%.
`Cc1cccc(CN(Nc2ccccc2)c2ccccc2)n1`: the growth in [1] is 104%; in experiment [2], 103%; in experiment [3], 96.7%; in [4] it was 99.8%; in [5], 101%; in experiment [6], 65%. For the same molecule, the growth in experiment [7] was 103%; in [8] it was 93.1%; in experiment [9], 107%; in experiment [10] it was 111%; in experiment [11] it was 107%; in experiment [12], 87.5%. The growth was 89.8% in experiment [13]; 118% in experiment [14]; 96.3% in [15]; 101% in experiment [16]; 118% in experiment [17]; 96.6% in experiment [18]. Moreover, the growth in experiment [19] was 98.7%; in experiment [20], 105%.
For `COc1ccc(-c2ccc(-c3ccc(C(=N)N)nc3)s2)cc1`, the growth in experiment [1] was -29.9% (active); in experiment [2] it was 83.4%; in [3] it was -19.8% (active); in [4], -54.9% (active); in experiment [5] it was -85.1% (active); in experiment [6] it was 77.9%. Also, the growth in [7] is -44.9% (active); in experiment [8], -56.7% (active); in experiment [9], -84.2% (active); in experiment [10], -52.2% (active); in experiment [11], -91.5% (active); in experiment [12], -27% (active). For the same molecule, the growth in [13] was 87.7%; in [14], -79.8% (active); in [15], 66.4%; in experiment [16] it was -65.4% (active); in [17], -81.2% (active); in experiment [18], -98.4% (active). The figures for the growth in [19] and in experiment [20] were 84.6% and -56.6% (active), respectively.
On to `O=C1/C(=C/c2ccc(Br)cc2)COc2ccc(O)cc21`, for which the growth was 101% in experiment [1]; 95.5% in [2]; 95.6% in experiment [3]; 99% in experiment [4]; 102% in [5]; 99.9% in experiment [6]. For the same molecule, the growth in experiment [7] was 15.8%; in experiment [8], 91.1%; in [9], 76.4%; in experiment [10], 86.8%; in experiment [11], 101%; in experiment [12], 9.11% (active). The growth was 91.7% in experiment [13]; 85.9% in experiment [14]; 95.9% in experiment [15]; 89.8% in [16]; 100% in experiment [17]; 92.5% in experiment [18]. The growth in [19] is 103%; in [20] it was 83.7%.
As to `CCN(CC)CCOc1ccc(/C(=C(\C)Cc2ccc(OC)cc2)c2ccc(O)cc2)cc1`, the growth in [1] is 59.2%; in experiment [2] it was 74.6%; in experiment [3], 54.5%; in [4], 25.8%; in experiment [5], -36.4% (active); in [6], 2.96% (active). Moreover, the growth in experiment [7] is -9.94% (active); in experiment [8], 19.4%; in [9] it was -37.1% (active); in [10], -72.1% (active); in experiment [11], 53.4%; in experiment [12], -56.7% (active). For the same molecule, the growth in [13] is -76.7% (active); in experiment [14] it was 24%; in experiment [15], 6.99% (active); in experiment [16] it was 47.9%; in experiment [17], -25.3% (active); in experiment [18], -50.8% (active). The figures for the growth in experiment [19] and in [20] were -62.9% (active) and -77.3% (active), respectively.
In the case of `COc1cc2ncnc(Nc3ccc(S(=O)(=O)Nc4cc(C)on4)cc3)c2cc1OCCCN1CCOCC1`, the growth is 100% in experiment [1]; 94% in [2]; 101% in experiment [3]; 95.8% in experiment [4]; 110% in experiment [5]; 87.4% in [6]. Further, the growth in experiment [7] was 96.8%; in [8] it was 95.3%; in experiment [9] it was 107%; in [10] it was 106%; in [11] it was 108%; in experiment [12], 102%. The growth in experiment [13] was 95.3%; in experiment [14], 105%; in experiment [15], 102%; in [16] it was 98.1%; in experiment [17], 97.7%; in [18], 99.4%. Besides, the growth is 99.8% in experiment [19] and 105% in experiment [20].
